Source: PubChem
Mcl1-Bid inh: Mcl-1/Bid binding inhibitors, primary screen, biochemical, TR-FRET, 1536-well | Induced myeloid leukemia cell differentiation protein Mcl-1 (Homo sapiens), Q07820 | TR-FRET Mcl-1/Bid-Dy647 peptide binding | inhibition, % at 21.7 µM | actives 0.97% (n = 220,000);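 active means compounds that cut the binding signal by more than half at the single screening dose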;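 further: His-tagged Mcl-1 with europium anti-His antibody binding Bid BH3 peptide; 0% = Mcl-1 plus peptide wells and 100% = peptide-only wells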
Target sequence (Q07820 whole entry, looked up): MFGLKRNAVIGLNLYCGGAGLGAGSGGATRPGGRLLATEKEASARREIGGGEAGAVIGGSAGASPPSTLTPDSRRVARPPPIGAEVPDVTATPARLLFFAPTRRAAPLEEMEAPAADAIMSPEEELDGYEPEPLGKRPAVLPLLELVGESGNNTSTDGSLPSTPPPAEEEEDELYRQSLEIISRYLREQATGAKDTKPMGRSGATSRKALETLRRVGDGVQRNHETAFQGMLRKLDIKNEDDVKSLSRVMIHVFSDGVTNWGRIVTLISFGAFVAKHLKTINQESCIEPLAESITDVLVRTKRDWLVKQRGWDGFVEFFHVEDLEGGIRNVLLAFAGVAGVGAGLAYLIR
Bim-Mcl-1: inhibitors of Bim peptide binding to Mcl-1, primary screen, biochemical, bead-based flow cytometry, multiplex | Induced myeloid leukemia cell differentiation protein Mcl-1 (Homo sapiens), Q07820 | Bim peptide-Mcl-1 binding | inhibition, % at 10 µM | actives 0.1% (n = 190,000) | AID 1009, 2008; in the data active means inhibition above about 40%;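 further: 0% = no compound tracer wells and 100% = peptide blocker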
TLR9-MyD88 inh: inhibitors of TLR9-MyD88 association in cells, primary screen, cell-based, CHO, BLA complementation, fluorescence | Toll-like receptor 9 (Homo sapiens) + Myeloid differentiation primary response protein … | CCF4 FRET ratio | inhibition, % at 4.98 µM | actives 0.21% (n = 340,000) | AID 504734, 2011;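 active means inhibition above the mean over all tested compounds plus 3 SD, cut at about 21% in these data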;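 further: 0% = DMSO only wells and 100% = clavulanate BLA inhibitor control wells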
TLR4 MyD88 comp: inhibitors of TLR4-MyD88 association in cells, primary screen, cell-based, HeLa CL3-4, BLA complementation, FRET ratio; inhibition, % at 8.4 µM; AID 861, 2007; HeLa CL3-4 TLR4/MyD88 BLA complementation; actives 0.18% (n = 200,000); in the data active means inhibition above about 25%;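 further: 0% = vehicle and 100% = reference inhibitor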
NOD2-RIPK2 inh: NOD2-RIPK2 binding disruptors in cells, primary screen, fluorescence, CHO cells, BLA complementation; Receptor-interacting serine/threonine-protein kinase 2 (Homo sapiens), O43353; CCF4 ratio; inhibition, % at 4.98 µM; actives 0.38% (n = 360,000); in the data active means inhibition above about 21%;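 further: 0% = vehicle only and 100% = reference blocker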
Mcl1-Noxa inh: Mcl-1/Noxa binding inhibitors, primary screen, biochemical, TR-FRET, 1536-well; inhibition, % at 21.7 µM; Induced myeloid leukemia cell differentiation protein Mcl-1 (Homo sapiens), Q07820; AID 1022, 2008; TR-FRET Mcl-1/Noxa peptide binding, 2 h; actives 1.5% (n = 220,000);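 active means compounds that cut the protein-peptide binding signal by more than 50% relative to plate controls in a single-dose test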;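 further: His-tagged Mcl-1 with rhodamine Noxa BH3 peptide and terbium anti-His antibody; 0% = Mcl-1 plus Noxa peptide wells and 100% = peptide-only wells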
The depositor's hits bear a star; . = no result given. Compounds with a hit are over-represented: about 1.8% of the library has one in this group of screens.

SMILES	Mcl1-Bid inh	Bim-Mcl-1	TLR9-MyD88 inh	TLR4 MyD88 comp	NOD2-RIPK2 inh	Mcl1-Noxa inh
Cc1ccc(S(=O)(=O)Nc2ccc(NC(=O)Nc3cccc(C(F)(F)F)c3)cc2)cc1	-9	0	1	12	8	13
Cc1cc(C(F)F)n2nc(C(=O)Nc3sc4c(c3C(N)=O)CCC4)nc2n1	-87	-12	-7	-8	-15	74*
O=c1[nH]c(CSc2ncnc3sc(-c4ccccc4)cc23)nc2ccccc12	61*	.	-6	.	-3	19
CCN1CCN(CC(=O)Nc2cc(S(=O)(=O)N3CCCCC3)ccc2Cl)CC1	.	.	-7	.	-21	.
CCc1[nH]nc(C(=O)N2CCCC(N3CCN(c4ccccc4C)CC3)C2)c1C (stereo not drawn)	.	.	8	.	-2	.
COc1ccc2c3c(cccc13)N(C)N=C2C	-46	18	-2	-17	8	87*
O=C(NNc1c([N+](=O)[O-])cc(C(F)(F)F)cc1[N+](=O)[O-])c1ccco1	.	.	0	.	0	.
NS(=O)(=O)c1ccc(NC(=S)NC(=O)/C=C/c2ccco2)cc1	32	-2	-9	-5	-8	89*
O=c1[nH]c(/C=C/c2ccccc2[N+](=O)[O-])nc2ccccc12	54*	-10	-3	4	-9	4
O=[N+]([O-])c1ccc(-c2cnc(SCc3ccccc3Cl)[nH]2)cc1	-7	31	15	25*	14	7
O=C(N=Nc1c(O)n(Cc2ccccc2)c2ccccc12)c1cc2ccccc2cc1O	56*	4	-9	0	-15	85*
CN1C2=C(C(=O)CC(C)(C)C2)C(c2cccs2)C2=C1CC(C)(C)CC2=O	.	.	-6	.	-3	.
CN(c1ccccc1)c1ccc(/C=C(\CCC(=O)O)c2nc3ccccc3s2)cc1[N+](=O)[O-]	-41	-1	-3	-2	-6	100*
Clc1c2c(nc3ccccc13)CCC2	.	.	4	.	-5	.
Nc1ncnc2c1ncn2[C@@H]1O[C@H](C(=O)N(CCC2=CCCCC2)CC2CC2)[C@@H](O)[C@H]1O	.	.	.	.	-18	.
CC(C)c1ccc(C(=O)NC(=S)Nc2ccc3[nH]c(=O)[nH]c3c2)cc1	-15	.	2	.	-3	4
CC(C)C[C@@H](CO)N1CCN(Cc2ccc([N+](=O)[O-])cc2)CCC1=O	.	.	0	.	0	.
COc1ccc(-n2c(=O)cc(N3CCOCC3)[nH]c2=O)cc1	92*	-3	2	-5	8	10
COc1ccc(CNC(=O)C[C@H]2C[C@H](C(=O)N3CCCCC3)[C@@]3(C)c4[nH]c5cc(CCC(=O)N(C)C)ccc5c4CCN3C2=O)cc1OC	.	.	-5	.	5	.
COc1cc(/C=N/Nc2nc3ccccc3s2)cc([N+](=O)[O-])c1O	13	.	-6	.	-7	32
COc1ccc(NC(=O)Cn2ncc(Cl)c(Cl)c2=O)cc1S(=O)(=O)N1CCOCC1	-16	0	-4	0	-17	78*
O=c1c(C(c2ccc(O)cc2)c2c(O)nc3n(c2=O)CCCS3)c(O)nc2n1CCCS2	-88	3	-8	-8	1	52*
N#CCCN(CCN1CCCC1)S(=O)(=O)c1ccc(-c2ccc([N+](=O)[O-])cc2)cc1	3	0	8	-4	-1	18
CC(/C=C1\SC(=S)N(c2ccc(C(=O)O)cc2)C1=O)=C\c1ccccc1	21	.	5	.	3	84*
Brc1ccc(C2Nc3cccc4cccc(c34)N2)s1	-13	0	1	2	-1	100*
Cc1c(C(=O)OCC(=O)N(C)CC(=O)Nc2ccc(F)cc2)oc2ccccc12	.	.	16	.	-9	.
Cc1ccc(CNC(=O)CN2C(=O)COc3ccc(S(=O)(=O)N4CCCCC4)cc32)o1	.	.	-4	.	4	.
COc1ccc(C2=CC3=C(Br)C(=O)C(C)(OC(=O)c4ccco4)C(=O)C3=CO2)cc1 (stereo not drawn)	-8	.	-5	.	2	63*
